Data on 10 molecules can be found in PubChem BioAssay.

The nature of test [1]: viability loss in pontine glioma line – cell-based, JHH-DIPG-1, MIPE4.0, CellTiter-Glo, qHTS, dose response (AID 1347062; cut-off not given, nearly all actives have AC50 up to about 27 µM;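 for AC50: cells exposed to compound for two days before readout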). The following applies: JHH-DIPG-1 viability, CellTiter-Glo ATP luminescence.
Test [2] is described as follows: growth inhibition of DIPG cells – cell-based, MIPE5.0 library, qHTS (AID 1347068; cut-off not given, nearly all actives have IC50 up to about 30 µM;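 for IC50: cells exposed to compound for 48 hours before viability readout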). The following applies: SU-DIPG-XXV viability. (In general: qHTS replaces the single test concentration by a dilution series.)
Test [3] is described as follows: viability loss with induced miR-34 in A549 – imaging, A549 dox-inducible miR-34, nuclei and caspase counts, primary screen (AID 1347080;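 active = compounds whose cell count with miR-34 switched on is under 0.7 times the count with it off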). The following applies: A549 miR-34 inducible, Hoechst nuclei count, 48 h.
Test [4] can be described thus: compounds altering HSF1 focus formation in cells – imaging, Selleck Cancer Library (AID 1347162; in the data active = plate-normalised HSF1 focus index below about 0.46). The following applies: human cells, HSF1 nuclear foci imaging, at 10 µM; SSMD: measured here: HSF1 foci SSMD mean; cell count: measured here: cell number; plate-normalised HSF1 focus index: stronger effect = lower value.
Test [5] is described as follows: MELAS cybrid and Rieske KO viability enhancers – cell-based, MELAS cybrids, Rieske KO mouse fibroblasts, CellTiter-Glo, primary screen (AID 1508586;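 active = mean z-score across replicates of 1.96 or higher in either the MELAS or the Rieske mutant cell line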;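 note: z relative to plate mean and SD of compound and empty wells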). The following applies: low glucose.
A short description of test [6]: drug combination growth inhibition, ovarian cancer – cell-based, oncology-focused library, rucaparib conditional, profiling panel (AID 1508598). The following applies: patient-derived ovarian cancer cells, CellTiter-Glo viability, 144 h, stronger effect = lower value.
The nature of test [7]: blockers of polyQ-driven CASP3 activation – cell-based (AID 1583). The following applies: polyglutamine-induced caspase-3 activation, cell assay; stronger effect = higher value;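 tested at 10 µM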.
The nature of test [8]: yeast 75Q aggregation reduction – 75Q-TubU reporter (AID 1593). The following applies: Yeast 75Q polyglutamine aggregation reporter.
Test [9] is described as follows: restoration of touch response, mutant HTT neurons – whole organism, C. elegans mechanosensory neurons, N-terminal huntingtin (AID 1599). The following applies: C. elegans polyQ-huntingtin mechanosensory neurons, stronger effect = higher value.
Test [10] is described as follows: blockers of cytochrome c efflux from mitochondria – biochemical, purified mitochondria (AID 1603).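 Note: mouse liver mitochondria challenged with calcium chloride; signal normalized to the plate average as 100%.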 The following applies: stronger effect = lower value.
Test [11] is described as follows: polyglutamine aggregate formation blockers (AID 1604). The following applies: polyglutamine-induced protein aggregation inhibition assay; stronger effect = higher value; tested at 2.5 µM.
The nature of test [12]: glutamate transport activators, MN-1 cells, MN-1 cell line (AID 1612).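 Note: tested at 1 µM final; 0% = mean of DMSO vehicle wells on each plate; positive means more glutamate uptake than control and negative means less.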 The following applies: MN-1 motor neuron cells, stronger effect = higher value.
Test [13] can be described thus: GFP-Q80 aggregate reduction, neuronal-like cells, cell-based, NGF-treated PC12, GFPQ80 (AID 1614).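 Note: lower means fewer inclusions and 0 means no inclusions at all.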 The following applies: PC12 NGF-treated GFP-polyQ80 inclusion reduction.
Test [14] in a line: 75Q-TubH aggregate inhibition, S. cerevisiae, yeast (AID 1616). The following applies: S. cerevisiae 75Q-TubH polyglutamine aggregation suppression; stronger effect = higher value.
The nature of test [15]: viability loss in pontine glioma line – cell-based, SU-DIPG-IV, MIPE4.0, CellTiter-Glo, qHTS, dose response (AID 1347063; cut-off not given, nearly all actives have AC50 up to about 30 µM;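 note: compound exposure lasted 48 hours before the viability readout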). The following applies: CellTiter-Glo ATP luminescence. On the technique in general: Cellular ATP, detected with luciferase, serves as a proxy for viable cell number.
Test [16] is described as follows: growth inhibition of DIPG cells – cell-based, MIPE4.0 library, CellTiter-Glo luminescence, qHTS (AID 1347066; cut-off not given, nearly all actives have AC50 up to about 30 µM;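 note: cells exposed to compound for 48 hours before readout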). The following applies: SU-DIPG-VI viability, CellTiter-Glo ATP luminescence.
Test [17] is described as follows: JHH-DIPG-1 glioma cell viability, MIPE5.0 library, CellTiter-Glo luminescence, qHTS (AID 1347067; cut-off not given, nearly all actives have AC50 up to about 26 µM;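 note: cells exposed to compound for 48 hours before readout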). The following applies: JHH-DIPG-1 glioma viability, CellTiter-Glo ATP luminescence.
Test [18] can be described thus: viability loss in pontine glioma line – cell-based, SU-DIPG-XIII, MIPE5.0, CellTiter-Glo, qHTS, dose response (AID 1347064; cut-off not given, nearly all actives have AC50 up to about 23 µM). The following applies: CellTiter-Glo ATP luminescence.
Test [19] concerns the target NAD(+) hydrolase SARM1 (Homo sapiens) (UniProt Q6SZW1). Kind of test: blocking NAD cleavage by SARM1 SAM-TIR – cell lysate, NAD-Glo luminescence (AID 1508614;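 active = compound whose remaining NAD level is above about 45 nM, limit read from the data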;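 note: higher remaining NAD means stronger inhibition of SARM1 NADase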). The following applies: SAM-TIR HEK293T lysate NADase, at 1 µM, stronger effect = higher value.
Test [20] can be described thus: viability loss in pontine glioma line – cell-based, SU-DIPG-XXV, MIPE5.0, CellTiter-Glo, qHTS, dose response (AID 1347065; cut-off not given, nearly all actives have AC50 up to about 26 µM;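 note: cells exposed to compound for 48 hours before ATP readout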). The following applies: CellTiter-Glo ATP luminescence.

Each structure is given as a SMILES string. Results filed as inconclusive are left out. For some of these results: Results with a measured potency or affinity are listed apart. The source made the active and inactive calls.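 Rule for the calls, unless noted: active = normalized viability below 100% at a tested concentration; inactive = the rest.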

Sequence of NAD(+) hydrolase SARM1 (Homo sapiens) (Q6SZW1 whole entry, looked up): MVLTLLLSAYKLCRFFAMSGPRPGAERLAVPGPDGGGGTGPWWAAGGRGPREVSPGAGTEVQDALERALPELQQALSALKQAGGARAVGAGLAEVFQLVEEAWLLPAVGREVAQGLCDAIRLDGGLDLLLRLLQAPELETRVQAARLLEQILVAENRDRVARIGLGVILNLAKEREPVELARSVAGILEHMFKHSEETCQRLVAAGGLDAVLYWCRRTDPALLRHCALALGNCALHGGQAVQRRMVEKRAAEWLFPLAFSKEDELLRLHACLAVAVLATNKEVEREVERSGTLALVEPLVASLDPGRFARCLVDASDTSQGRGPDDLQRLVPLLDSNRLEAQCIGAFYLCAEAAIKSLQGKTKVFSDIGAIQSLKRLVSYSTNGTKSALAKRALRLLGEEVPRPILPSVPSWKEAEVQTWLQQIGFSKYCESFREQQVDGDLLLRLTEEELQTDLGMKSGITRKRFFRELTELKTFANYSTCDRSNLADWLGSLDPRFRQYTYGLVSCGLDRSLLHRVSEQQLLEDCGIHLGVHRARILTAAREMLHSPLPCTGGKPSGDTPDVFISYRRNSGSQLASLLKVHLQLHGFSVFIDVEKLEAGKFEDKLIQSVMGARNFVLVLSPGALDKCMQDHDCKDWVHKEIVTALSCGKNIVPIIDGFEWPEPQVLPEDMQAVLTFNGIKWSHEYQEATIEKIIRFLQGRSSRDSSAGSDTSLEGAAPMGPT

`O=C(Nc1cccnc1)N1CCC(Cc2cccc(Oc3ccc(C(F)(F)F)cn3)c2)CC1`: the outcome in test [1] and in test [2] was inactive. Also, the fold change in test [3] (stronger effect = lower value, cell number ratio, induced over uninduced) is 1.36 (inactive); in test [3] (measured here: relative caspase fold change +Dox/-Dox) it was 0.837. Also, the cell count came out at 4250 in test [3] (measured here: total cells with miR-34 induction, stronger effect = lower value); 3120 in [3] (measured here: total cells without miR-34 induction); 7690 in [4]. This molecule displayed an SSMD in [4] of 3.05. Further, in test [4], the plate-normalised HSF1 focus index was 1.19 (inactive). For the same molecule, the z-score is -0.261 (inactive) in test [5] (MELAS cybrid survival, CellTiter-Glo 48 h, stronger effect = higher value) and -0.332 in [5] (Rieske KO mouse fibroblast survival, CellTiter-Glo 72 h). Moreover, the viability (as a rule, a read-out of living cells in per cent, often relative to untreated cells) in test [6] (at 0.000305 µM, OCI-C5x cells, with rucaparib 10 µM, 100% = cells with rucaparib alone) was 111% (inactive); in test [6] (at 0.000305 µM, OCI-C5x cells, without rucaparib) it was 123% (inactive); in test [6] (at 0.000305 µM, OCI-P5x cells, with rucaparib 20 µM, 100% = cells with rucaparib alone), 110% (inactive); in test [6] (at 0.000305 µM, OCI-P5x cells, without rucaparib), 110% (inactive); in test [6] (at 0.00122 µM, OCI-C5x cells, with rucaparib 10 µM, 100% = cells with rucaparib alone), 108% (inactive); in [6] (at 0.00122 µM, OCI-C5x cells, without rucaparib), 129% (inactive). The viability in [6] (at 0.00122 µM, OCI-P5x cells, with rucaparib 20 µM, 100% = cells with rucaparib alone) was 111% (inactive); in test [6] (at 0.00122 µM, OCI-P5x cells, without rucaparib), 99.8% (active); in [6] (at 0.00488 µM, OCI-C5x cells, with rucaparib 10 µM, 100% = cells with rucaparib alone), 128% (inactive); in test [6] (at 0.00488 µM, OCI-C5x cells, without rucaparib), 120% (inactive); in test [6] (at 0.00488 µM, OCI-P5x cells, with rucaparib 20 µM, 100% = cells with rucaparib alone), 112% (inactive); in test [6] (at 0.00488 µM, OCI-P5x cells, without rucaparib), 102% (inactive). The viability in test [6] (at 0.0195 µM, OCI-C5x cells, with rucaparib 10 µM, 100% = cells with rucaparib alone) is 116% (inactive); in [6] (at 0.0195 µM, OCI-C5x cells, without rucaparib) it was 118% (inactive); in test [6] (at 0.0195 µM, OCI-P5x cells, with rucaparib 20 µM, 100% = cells with rucaparib alone), 105% (inactive); in [6] (at 0.0195 µM, OCI-P5x cells, without rucaparib) it was 102% (inactive); in test [6] (at 0.0781 µM, OCI-C5x cells, with rucaparib 10 µM, 100% = cells with rucaparib alone), 114% (inactive); in test [6] (at 0.0781 µM, OCI-C5x cells, without rucaparib), 117% (inactive). The viability in test [6] (at 0.0781 µM, OCI-P5x cells, with rucaparib 20 µM, 100% = cells with rucaparib alone) is 103% (inactive); in test [6] (at 0.0781 µM, OCI-P5x cells, without rucaparib), 102% (inactive); in test [6] (at 0.313 µM, OCI-C5x cells, with rucaparib 10 µM, 100% = cells with rucaparib alone), 117% (inactive); in test [6] (at 0.313 µM, OCI-C5x cells, without rucaparib), 117% (inactive); in [6] (at 0.313 µM, OCI-P5x cells, with rucaparib 20 µM, 100% = cells with rucaparib alone), 106% (inactive); in test [6] (at 0.313 µM, OCI-P5x cells, without rucaparib), 98.4% (active). For the same molecule, the viability in test [6] (at 1.25 µM, OCI-C5x cells, with rucaparib 10 µM, 100% = cells with rucaparib alone) was 134% (inactive); in [6] (at 1.25 µM, OCI-C5x cells, without rucaparib), 129% (inactive); in [6] (at 1.25 µM, OCI-P5x cells, with rucaparib 20 µM, 100% = cells with rucaparib alone), 100% (inactive); in [6] (at 1.25 µM, OCI-P5x cells, without rucaparib) it was 96.3% (active); in test [6] (at 5 µM, OCI-C5x cells, with rucaparib 10 µM, 100% = cells with rucaparib alone), 126% (inactive); in [6] (at 5 µM, OCI-C5x cells, without rucaparib), 124% (inactive). Besides, the viability was 87.1% (active) in test [6] (at 5 µM, OCI-P5x cells, with rucaparib 20 µM, 100% = cells with rucaparib alone) and 85.5% (active) in test [6] (at 5 µM, OCI-P5x cells, without rucaparib).

Take `COc1ccc2c(c1OC)C(=O)OC2[C@H]1c2c(cc3c(c2OC)OCO3)CCN1C` (stereo not given in full): the inhibition – broadly, the change of the read-out against control, counted positive when it falls – in [7] is -3.24%. This molecule came in with a score in [8] of 1.28. Further, the rescue above control in test [9] was -2.5. For the same molecule, the cytochrome c release ratio in [10] was found to be 0.93. The molecule further registered an inhibition of aggregation in test [11] of 66.2%. The glutamate uptake change in test [12] is -10.2%. In addition, in [13], the inclusion score is 2. Also, the aggregation suppression score in test [14] is 1.38. Also, the AC50 (commonly the concentration at which the activity in the assay is half-maximal) in test [1] is 1870 nM (active).

Regarding `C[C@]1(CO)CN(c2cc(C(=O)Nc3ccc4c(c3)-c3c(c(C(N)=O)nn3-c3ccc(F)cc3)CC4)c(Cl)cn2)C[C@@]1(C)CO`, the AC50 in test [15] was 2090 nM (active).

For the molecule `CNC(=O)[C@H](CC1=CN=C2C=CCC=C12)NC(=O)[C@@H](CC(=O)NO)CC(C)C`, the half-maximal activity concentration (AC50) in test [15] is 37.2 nM (active); in test [16] it was 33.2 nM (active).

Consider `Cn1cc(-c2cnn3c(N)c(Br)c([C@@H]4CCCNC4)nc23)cn1`, for which the concentration at half-maximal activity (AC50) in test [15] is 2090 nM (active). For the same molecule, the outcome in [17] was inactive.

On to `C[C@@H](N)c1ccc(C(=O)Nc2ccnc3[nH]ccc23)cc1`, for which the half-maximal activity concentration (AC50) in test [15] is 418 nM (active). Further, the call in [16] was inactive. In addition, the concentration for half-maximal inhibition (IC50) (commonly the concentration that gives 50% inhibition) in test [2] is 18600 nM (active).

Consider `C[C@@H]1CCNC(=O)c2cc3ccc(C(=O)Nc4nc5ccccc5n4CCCN(C)C)cc3n21`, for which the result in test [18] was inactive.

Consider `CO/N=C(/C(=O)N[C@@H]1C(=O)N2C(C(=O)O)=C(CSC(=O)c3ccco3)CS[C@H]12)c1csc(N)n1`, for which, in [15], the AC50 is 23500 nM (active). Further, the remaining NAD in test [19] was 10 nM (inactive).

Turning to `O=C(O)c1ccc(CCCc2ccc(OCCc3ccc(F)cc3)cc2)o1`, the outcome in [18] was inactive.

With `Cc1c(C(=O)Nc2ccc(N3C[C@@H](C)O[C@@H](C)C3)nc2)cccc1-c1ccc(OC(F)(F)F)cc1`, the AC50 in test [15] is 20900 nM (active). Further, in [20], the AC50 was 20900 nM (active). For the same molecule, the AC50 in test [17] was 23500 nM (active). In test [4], the SSMD is -6.97, the cell count is 6140 and the plate-normalised HSF1 focus index was 0.637 (inactive).
